Reference: the supplement of paper PMC10849652
Targets with a hit are over-represented here; the source holds about 7,900 in all. About 0.6% of all pairs of compound and target were hits.

Experiments:
Assay in all cases: log2 fold change, soluble protein after heating vs DMSO (PISA); higher = thermal stabilisation; K562 cells, 10 uM, 30 min; active = over 0.2 and 3.5 SD of the protein, either way, in both replicates (recomputed)
[1] = compound: CS(=O)(=O)c1ccc(-c2cnc(N)c(C(=O)Nc3ccccc3)n2)cc1
Summary of the method: (§1)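 Quantification of soluble protein used TMTpro 16plex LC-MS/MS, with channel sums equalised. Samples were the supernatant after 21,000xg for 90 min of pooled aliquots from K562 cells (2×10^6 cells/mL) treated with 10 μM compound for 30 min, heated for 3 min over 48°C-58°C, and extracted in PBS with 0.5% NP-40 at 4°C. Values, from duplicates, describe thermal stability against control samples on a log2 fold-change scale.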

crizotinib = compound: C[C@@H](Oc1cc(-c2cnn(C3CCNCC3)c2)cnc1N)c1c(Cl)ccc(F)c1Cl [crizotinib]
Summary of the method: as §1

[2] = compound: C[C@@H]1COCCN1C2=NC(=NC(=C2)C3(CC3)S(=O)(=O)C)C4=C5C=CNC5=CC=C4
Summary of the method: as §1

[3] = compound: C[C@H](C1=CC=C(C=C1)C(=O)NC2=C3C=CNC3=NC=C2)N
Summary of the method: as §1

duvelisib = compound: C[C@H](Nc1ncnc2nc[nH]c12)c1cc2cccc(Cl)c2c(=O)n1-c1ccccc1 [duvelisib]
Summary of the method: as §1

gandotinib = compound: Cc1cc(Nc2cc(CN3CCOCC3)c3nc(C)c(Cc4ccc(Cl)cc4F)n3n2)n[nH]1 [gandotinib]
Summary of the method: as §1

tozasertib = compound: Cc1cc(Nc2cc(N3CCN(C)CC3)nc(Sc3ccc(NC(=O)C4CC4)cc3)n2)n[nH]1 [tozasertib]
Summary of the method: as §1

[4] = compound: Cc1cc(SCc2sc(-c3ccc(C(F)(F)F)cc3)nc2C)ccc1OCC(=O)O
Summary of the method: as §1

doramapimod = compound: Cc1ccc(-n2nc(C(C)(C)C)cc2NC(=O)Nc2ccc(OCCN3CCOCC3)c3ccccc23)cc1 [doramapimod]
Summary of the method: as §1

ispinesib = compound: Cc1ccc(C(=O)N(CCCN)[C@@H](c2nc3cc(Cl)ccc3c(=O)n2Cc2ccccc2)C(C)C)cc1 [ispinesib]
Summary of the method: as §1

bafetinib = compound: Cc1ccc(NC(=O)c2ccc(CN3CC[C@H](N(C)C)C3)c(C(F)(F)F)c2)cc1Nc1nccc(-c2cncnc2)n1 [bafetinib]
Summary of the method: as §1

[5] = compound: Cc1cccc(CC(=O)N2CCc3c2ccc(-c2cn(C)c4ncnc(N)c24)c3F)n1
Summary of the method: as §1

nilotinib = compound: Cc1cn(-c2cc(NC(=O)c3ccc(C)c(Nc4nccc(-c5cccnc5)n4)c3)cc(C(F)(F)F)c2)cn1 [nilotinib]
Summary of the method: as §1

[6] = compound: Cc1nc(Nc2n[nH]c3c2CN(C(=O)N[C@H](CN(C)C)c2ccccc2)C3(C)C)c2sccc2n1
Summary of the method: as §1

dasatinib = compound: Cc1nc(Nc2ncc(C(=O)Nc3c(C)cccc3Cl)s2)cc(N2CCN(CCO)CC2)n1 [dasatinib]
Summary of the method: as §1

[7] = compound: Cc1ncc(-c2ccnc(Nc3ccc(S(C)(=O)=O)cc3)n2)n1C(C)C
Summary of the method: as §1

[8] = compound: Cn1cc(-c2ccc3c(c2)CCN3C(=O)Cc2cccc(C(F)(F)F)c2)c2c(N)ncnc21
Summary of the method: as §1

[9] = compound: Cn1cc(-c2ccc3nnc(C(F)(F)c4ccc5ncccc5c4)n3n2)cn1
Summary of the method: as §1

tipifarnib = compound: Cn1cncc1[C@@](N)(c1ccc(Cl)cc1)c1ccc2c(c1)c(-c1cccc(Cl)c1)cc(=O)n2C [tipifarnib]
Summary of the method: as §1

mubritinib = compound: FC(F)(F)c1ccc(/C=C/c2nc(COc3ccc(CCCCn4ccnn4)cc3)co2)cc1 [mubritinib]
Summary of the method: as §1

Measured: log2 fold change

MPHOSPH10 (UniProt O00566)
Chain of UniProt O00566 (O00566 whole entry, looked up): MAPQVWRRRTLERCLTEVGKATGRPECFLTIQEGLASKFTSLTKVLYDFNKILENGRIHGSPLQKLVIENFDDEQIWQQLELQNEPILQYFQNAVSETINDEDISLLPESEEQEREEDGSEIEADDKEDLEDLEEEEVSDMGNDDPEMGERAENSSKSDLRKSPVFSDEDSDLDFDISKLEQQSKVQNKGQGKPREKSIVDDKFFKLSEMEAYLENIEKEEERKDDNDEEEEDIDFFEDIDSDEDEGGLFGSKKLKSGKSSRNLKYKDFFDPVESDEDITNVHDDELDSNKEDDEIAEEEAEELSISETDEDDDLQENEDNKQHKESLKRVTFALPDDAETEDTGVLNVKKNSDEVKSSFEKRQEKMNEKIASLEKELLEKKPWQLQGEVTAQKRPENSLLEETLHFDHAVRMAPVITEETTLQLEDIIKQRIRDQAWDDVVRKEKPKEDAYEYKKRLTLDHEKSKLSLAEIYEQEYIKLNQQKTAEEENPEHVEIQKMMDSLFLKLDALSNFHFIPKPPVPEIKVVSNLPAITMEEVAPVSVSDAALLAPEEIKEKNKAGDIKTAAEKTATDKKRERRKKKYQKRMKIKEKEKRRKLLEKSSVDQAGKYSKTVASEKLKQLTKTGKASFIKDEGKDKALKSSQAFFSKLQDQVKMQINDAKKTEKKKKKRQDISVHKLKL
inactive: [1] -0.083 | crizotinib 0.026 | [2] -0.25 | [3] 0.353 | duvelisib -0.047 | gandotinib 0.189 | tozasertib 0.016 | [4] -0.046 | doramapimod 0.049 | ispinesib -0.023 | bafetinib 0.137 | [5] -0.045 | nilotinib -0.055 | [6] -0.028 | dasatinib 0.138 | [7] -0.199 | [8] -0.259 | [9] -0.001 | tipifarnib 0.246 | mubritinib -0.069

NBN (UniProt O60934)
inactive: [1] 0.02 | crizotinib 0.009 | [2] 0.038 | [3] -0.063 | duvelisib 0.105 | gandotinib -0.069 | tozasertib 0.028 | [4] 0.116 | doramapimod -0.004 | ispinesib 0.008 | bafetinib -0.021 | [5] 0.031 | nilotinib 0.018 | [6] -0.198 | dasatinib -0.171 | [7] 0.048 | [8] 0.031 | [9] 0.064 | tipifarnib -0.016 | mubritinib 0.131

MRPS15 (UniProt P82914)
inactive: [1] 0.09 | crizotinib -0.092 | [2] 0.022 | [3] 0.072 | duvelisib -0.011 | gandotinib -0.053 | tozasertib -0.046 | [4] 0.067 | doramapimod 0.042 | bafetinib 0.126 | [5] 0.159 | nilotinib -0.33 | [6] 0.056 | dasatinib -0.046 | [7] 0.07 | [8] 0.05 | [9] 0.032 | tipifarnib -0.105 | mubritinib 0.172
active: ispinesib -0.318

MRPS25 (UniProt P82663)
inactive: [1] -0.018 | crizotinib -0.082 | [2] -0.103 | [3] 0.165 | duvelisib 0.009 | gandotinib -0.109 | tozasertib 0.017 | [4] 0.121 | doramapimod -0.083 | bafetinib 0.125 | [5] 0.158 | nilotinib -0.144 | [6] -0.043 | dasatinib -0.105 | [7] 0.044 | [8] 0.037 | [9] 0 | tipifarnib -0.077 | mubritinib 0.069
active: ispinesib -0.438

OXA1L (UniProt Q15070)
inactive: [1] -0.042 | crizotinib -0.064 | [2] 0.004 | [3] -0.018 | duvelisib 0.021 | gandotinib 0.012 | tozasertib 0.005 | [4] 0.018 | doramapimod -0.01 | ispinesib -0.1 | bafetinib -0.152 | [5] -0.032 | nilotinib 0.013 | [6] -0.019 | dasatinib -0.01 | [7] -0.029 | [8] 0.013 | [9] 0.038 | tipifarnib 0.004 | mubritinib 0.003

NNT (UniProt Q13423)
active: gandotinib -0.246
inactive: [1] 0.031 | crizotinib 0.032 | [2] 0.047 | [3] -0.06 | duvelisib 0.025 | tozasertib 0.015 | [4] -0.006 | doramapimod -0.023 | ispinesib 0.02 | bafetinib -0.02 | [5] 0.056 | nilotinib -0.005 | [6] -0.006 | dasatinib -0.02 | [7] -0.018 | [8] 0.071 | [9] 0.037 | tipifarnib -0.034 | mubritinib 0.021

NUP205 (UniProt Q92621)
Chain of UniProt Q92621 (Q92621 whole entry, looked up): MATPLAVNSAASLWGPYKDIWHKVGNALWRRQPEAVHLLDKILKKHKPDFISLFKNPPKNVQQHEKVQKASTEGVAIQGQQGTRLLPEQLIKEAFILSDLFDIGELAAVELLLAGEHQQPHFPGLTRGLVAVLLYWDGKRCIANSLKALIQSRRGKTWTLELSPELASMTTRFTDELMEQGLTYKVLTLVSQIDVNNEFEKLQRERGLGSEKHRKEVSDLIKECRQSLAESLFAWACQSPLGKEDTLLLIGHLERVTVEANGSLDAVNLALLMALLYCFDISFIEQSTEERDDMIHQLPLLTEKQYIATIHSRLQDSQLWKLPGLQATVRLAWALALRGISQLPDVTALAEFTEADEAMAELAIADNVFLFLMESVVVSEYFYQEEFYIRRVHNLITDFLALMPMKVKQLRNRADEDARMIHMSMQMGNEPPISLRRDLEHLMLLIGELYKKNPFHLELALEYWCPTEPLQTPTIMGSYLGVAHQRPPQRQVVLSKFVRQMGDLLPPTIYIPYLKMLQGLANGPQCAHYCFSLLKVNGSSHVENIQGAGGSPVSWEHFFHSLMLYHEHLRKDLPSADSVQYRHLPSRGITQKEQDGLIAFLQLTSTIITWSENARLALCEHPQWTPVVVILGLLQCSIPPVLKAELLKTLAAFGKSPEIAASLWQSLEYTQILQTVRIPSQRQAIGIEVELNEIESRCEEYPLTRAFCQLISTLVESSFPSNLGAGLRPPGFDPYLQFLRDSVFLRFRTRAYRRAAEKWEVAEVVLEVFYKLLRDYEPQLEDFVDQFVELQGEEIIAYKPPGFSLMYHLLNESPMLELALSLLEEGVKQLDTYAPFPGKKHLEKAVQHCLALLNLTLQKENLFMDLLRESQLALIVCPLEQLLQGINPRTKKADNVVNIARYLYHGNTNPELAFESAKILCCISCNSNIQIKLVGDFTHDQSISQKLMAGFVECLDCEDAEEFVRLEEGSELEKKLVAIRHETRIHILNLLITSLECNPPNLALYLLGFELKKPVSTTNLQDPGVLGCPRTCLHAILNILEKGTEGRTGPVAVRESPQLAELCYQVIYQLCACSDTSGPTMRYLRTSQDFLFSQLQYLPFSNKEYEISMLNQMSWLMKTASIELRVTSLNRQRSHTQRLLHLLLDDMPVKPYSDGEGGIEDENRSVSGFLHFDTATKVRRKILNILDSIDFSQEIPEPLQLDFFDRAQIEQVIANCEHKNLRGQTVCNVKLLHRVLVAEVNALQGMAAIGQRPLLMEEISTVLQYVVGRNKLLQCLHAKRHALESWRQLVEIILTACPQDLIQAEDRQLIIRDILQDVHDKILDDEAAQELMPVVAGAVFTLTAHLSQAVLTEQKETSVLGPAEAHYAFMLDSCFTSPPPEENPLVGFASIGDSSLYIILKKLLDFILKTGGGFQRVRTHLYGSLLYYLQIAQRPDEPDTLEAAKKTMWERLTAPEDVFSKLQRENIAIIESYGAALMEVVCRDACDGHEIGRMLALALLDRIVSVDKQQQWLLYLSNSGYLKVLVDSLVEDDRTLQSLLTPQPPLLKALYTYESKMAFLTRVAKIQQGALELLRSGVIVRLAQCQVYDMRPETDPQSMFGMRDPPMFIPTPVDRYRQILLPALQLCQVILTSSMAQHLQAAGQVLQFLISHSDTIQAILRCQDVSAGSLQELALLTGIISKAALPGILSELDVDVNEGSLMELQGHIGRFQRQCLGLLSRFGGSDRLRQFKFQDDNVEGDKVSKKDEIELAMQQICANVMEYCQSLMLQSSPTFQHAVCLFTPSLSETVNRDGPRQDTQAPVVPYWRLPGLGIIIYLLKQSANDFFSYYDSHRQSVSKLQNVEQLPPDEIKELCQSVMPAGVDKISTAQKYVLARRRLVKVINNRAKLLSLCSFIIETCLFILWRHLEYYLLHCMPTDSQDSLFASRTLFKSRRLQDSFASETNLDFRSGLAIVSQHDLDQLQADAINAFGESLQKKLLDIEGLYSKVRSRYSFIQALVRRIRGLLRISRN
inactive: [1] 0.001 | crizotinib -0.054 | [2] 0.002 | [3] -0.019 | duvelisib 0.018 | gandotinib -0.17 | tozasertib 0.025 | [4] 0.094 | doramapimod 0 | ispinesib -0.018 | bafetinib -0.052 | [5] 0 | nilotinib -0.042 | [6] -0.025 | dasatinib -0.133 | [7] -0.004 | [8] -0.005 | [9] -0.052 | tipifarnib -0.072 | mubritinib 0.017

NMNAT1 (UniProt Q9HAN9)
Chain of UniProt Q9HAN9 (Q9HAN9 whole entry, looked up): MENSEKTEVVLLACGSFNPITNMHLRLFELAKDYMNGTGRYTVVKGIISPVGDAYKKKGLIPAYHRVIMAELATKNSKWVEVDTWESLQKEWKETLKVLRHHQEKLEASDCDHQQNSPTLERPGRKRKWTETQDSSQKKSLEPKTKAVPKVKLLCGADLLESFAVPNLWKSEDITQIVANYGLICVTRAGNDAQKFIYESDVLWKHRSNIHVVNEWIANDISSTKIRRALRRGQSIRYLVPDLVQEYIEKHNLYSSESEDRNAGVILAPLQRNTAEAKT
inactive: [1] -0.053 | crizotinib -0.016 | [2] -0.435 | [3] 0.164 | duvelisib -0.046 | gandotinib 0.132 | tozasertib 0.024 | [4] -0.056 | doramapimod 0.296 | ispinesib -0.212 | bafetinib 0.052 | [5] -0.034 | nilotinib -0.073 | [6] 0.023 | dasatinib 0.159 | [7] -0.047 | [8] -0.143 | [9] -0.21 | tipifarnib 0.118 | mubritinib -0.047

NFX1 (UniProt Q12986)
inactive: [1] -0.024 | crizotinib -0.232 | [2] -0.315 | [3] 0.09 | duvelisib 0.172 | gandotinib 0.21 | tozasertib -0.008 | [4] -0.164 | doramapimod 0.293 | ispinesib -0.202 | bafetinib -0.044 | [5] -0.026 | nilotinib -0.042 | [6] 0.075 | dasatinib 0.085 | [7] -0.011 | [8] 0.07 | [9] -0.15 | tipifarnib 0.131 | mubritinib -0.096

NMT2 (UniProt O60551)
inactive: [1] 0.043 | crizotinib -0.187 | [2] 0.059 | [3] 0.018 | duvelisib 0.038 | gandotinib 0.013 | tozasertib 0.042 | [4] 0.023 | doramapimod -0.013 | ispinesib -0.167 | bafetinib 0.021 | [5] 0.047 | nilotinib 0.018 | [6] 0.083 | dasatinib -0.088 | [7] -0.031 | [8] -0.003 | [9] 0.03 | tipifarnib -0.015 | mubritinib 0.041

NUMA1 (UniProt Q14980)
Chain of UniProt Q14980 (Q14980 whole entry, looked up): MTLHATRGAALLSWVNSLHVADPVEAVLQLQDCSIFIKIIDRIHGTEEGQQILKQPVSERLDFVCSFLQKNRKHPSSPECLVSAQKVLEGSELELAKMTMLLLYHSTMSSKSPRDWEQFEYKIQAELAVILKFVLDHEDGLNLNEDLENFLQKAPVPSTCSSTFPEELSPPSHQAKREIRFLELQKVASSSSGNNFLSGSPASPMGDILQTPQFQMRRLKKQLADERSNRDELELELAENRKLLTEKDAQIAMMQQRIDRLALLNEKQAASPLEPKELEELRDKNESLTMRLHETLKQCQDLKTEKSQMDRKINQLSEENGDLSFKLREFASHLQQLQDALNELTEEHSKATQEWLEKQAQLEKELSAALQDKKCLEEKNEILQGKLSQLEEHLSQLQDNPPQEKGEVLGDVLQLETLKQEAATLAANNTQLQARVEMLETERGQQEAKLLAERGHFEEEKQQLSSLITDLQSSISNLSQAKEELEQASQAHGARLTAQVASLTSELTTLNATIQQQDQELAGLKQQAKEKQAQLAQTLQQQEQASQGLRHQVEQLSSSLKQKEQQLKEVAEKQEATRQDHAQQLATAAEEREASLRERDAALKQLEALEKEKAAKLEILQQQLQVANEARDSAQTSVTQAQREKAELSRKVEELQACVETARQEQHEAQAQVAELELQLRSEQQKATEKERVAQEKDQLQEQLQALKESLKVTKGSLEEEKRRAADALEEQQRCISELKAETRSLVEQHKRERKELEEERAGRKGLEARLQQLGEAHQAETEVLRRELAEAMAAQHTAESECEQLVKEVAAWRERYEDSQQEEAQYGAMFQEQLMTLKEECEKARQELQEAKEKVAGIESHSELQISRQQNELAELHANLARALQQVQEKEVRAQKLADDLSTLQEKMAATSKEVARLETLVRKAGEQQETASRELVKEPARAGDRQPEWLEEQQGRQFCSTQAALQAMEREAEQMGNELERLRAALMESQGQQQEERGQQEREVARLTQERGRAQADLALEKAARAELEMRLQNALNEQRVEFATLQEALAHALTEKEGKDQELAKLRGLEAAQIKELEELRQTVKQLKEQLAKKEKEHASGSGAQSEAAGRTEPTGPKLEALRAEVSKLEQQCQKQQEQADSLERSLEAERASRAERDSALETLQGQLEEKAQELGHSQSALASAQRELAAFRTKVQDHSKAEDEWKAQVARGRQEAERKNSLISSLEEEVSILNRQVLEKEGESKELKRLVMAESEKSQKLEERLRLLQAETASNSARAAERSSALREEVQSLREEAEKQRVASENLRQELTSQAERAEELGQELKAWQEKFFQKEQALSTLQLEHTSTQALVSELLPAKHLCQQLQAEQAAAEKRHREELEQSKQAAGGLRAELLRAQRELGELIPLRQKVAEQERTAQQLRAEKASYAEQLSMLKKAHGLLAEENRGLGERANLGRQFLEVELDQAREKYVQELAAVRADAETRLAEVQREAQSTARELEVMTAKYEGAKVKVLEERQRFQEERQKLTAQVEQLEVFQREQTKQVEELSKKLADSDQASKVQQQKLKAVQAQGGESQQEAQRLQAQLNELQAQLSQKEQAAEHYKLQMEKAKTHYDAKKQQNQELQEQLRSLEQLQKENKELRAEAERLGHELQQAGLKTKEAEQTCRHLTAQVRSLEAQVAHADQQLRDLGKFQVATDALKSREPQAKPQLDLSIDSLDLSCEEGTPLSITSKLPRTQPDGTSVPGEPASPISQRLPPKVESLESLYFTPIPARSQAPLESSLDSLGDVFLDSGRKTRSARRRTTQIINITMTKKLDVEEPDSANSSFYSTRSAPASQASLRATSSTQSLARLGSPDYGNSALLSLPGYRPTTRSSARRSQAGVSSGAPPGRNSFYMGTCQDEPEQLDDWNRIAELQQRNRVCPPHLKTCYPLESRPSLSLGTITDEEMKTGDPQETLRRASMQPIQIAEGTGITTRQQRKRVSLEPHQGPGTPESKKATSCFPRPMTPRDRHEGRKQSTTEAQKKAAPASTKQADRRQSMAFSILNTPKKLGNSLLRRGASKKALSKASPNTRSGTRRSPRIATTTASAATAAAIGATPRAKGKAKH
inactive: [1] 0.117 | crizotinib -0.001 | [2] -0.071 | [3] 0.089 | duvelisib -0.073 | gandotinib -0.066 | tozasertib 0.108 | [4] 0.07 | doramapimod 0.178 | ispinesib -0.089 | bafetinib 0.121 | [5] 0.005 | nilotinib 0.031 | [6] -0.22 | dasatinib 0.019 | [7] -0.013 | [8] -0.194 | [9] -0.031 | tipifarnib 0.086 | mubritinib -0.043

MRPL46 (UniProt Q9H2W6)
inactive: [1] 0.042 | crizotinib 0.039 | [2] -0.019 | [3] 0.186 | duvelisib -0.024 | gandotinib 0.026 | tozasertib -0.031 | [4] 0.054 | doramapimod 0.06 | ispinesib -0.157 | bafetinib 0.06 | [5] 0.014 | nilotinib -0.03 | [6] -0.002 | dasatinib -0.006 | [7] -0.016 | [8] -0.019 | [9] 0.06 | tipifarnib 0.095 | mubritinib -0.003

NEDD4 isoform 4 (UniProt P46934)
inactive: [1] -0.05 | crizotinib -0.081 | [2] 0.095 | [3] -0.039 | duvelisib -0.006 | gandotinib -0.061 | tozasertib 0.093 | [4] -0.009 | doramapimod -0.042 | ispinesib -0.022 | bafetinib -0.067 | [5] 0.054 | nilotinib -0.047 | [6] -0.083 | dasatinib -0.068 | [7] 0.052 | [8] -0.016 | [9] 0.027 | tipifarnib -0.024 | mubritinib 0.008

MRPS6 (UniProt P82932)
inactive: [1] -0.038 | crizotinib -0.076 | [2] 0.117 | [3] 0.085 | duvelisib -0.002 | gandotinib -0.016 | tozasertib 0.022 | [4] 0.081 | doramapimod 0.048 | ispinesib -0.208 | bafetinib 0.062 | [5] 0.159 | nilotinib -0.146 | [6] 0.062 | dasatinib -0.02 | [7] -0.009 | [8] 0.007 | [9] 0.148 | tipifarnib -0.106 | mubritinib 0.112

MON1B (UniProt Q7L1V2)
active: crizotinib -0.342
inactive: [1] 0.006 | [2] 0.069 | [3] -0.001 | duvelisib -0.02 | gandotinib -0.106 | tozasertib -0.018 | [4] 0.005 | doramapimod 0.022 | ispinesib -0.102 | bafetinib -0.071 | [5] 0.004 | nilotinib 0.025 | [6] 0.015 | dasatinib -0.099 | [7] -0.048 | [8] 0.038 | [9] 0.012 | tipifarnib -0.011 | mubritinib 0.065

MRPS17 (UniProt Q9Y2R5)
inactive: [1] 0.038 | crizotinib 0.034 | [2] 0.097 | [3] 0.076 | duvelisib 0.012 | gandotinib -0.06 | tozasertib -0.019 | [4] 0.166 | doramapimod 0.033 | bafetinib 0.264 | [5] -0.01 | nilotinib -0.314 | [6] 0.067 | dasatinib -0.122 | [7] -0.012 | [8] -0.052 | [9] 0.035 | tipifarnib -0.088 | mubritinib 0.179
active: ispinesib -0.345
